For 58 compounds, inhibition results are on record in PubChem BioAssay AID449762 (Southern Research Specialized Biocontainment Screening …, 2010).

“And” between values parts separate entries of the source, which are not always exact repeats. Equal values may be shown once. The campaign covered roughly 330,000 compounds. About 1,900 (0.58%) were called active. Inconclusive results (about 4%) are left out. Only a sample is shown. Entries with a potency or affinity are not part of this list. Values without a mark were called inactive. No stated cut-off is given here; in the data, inconclusive means inhibition above about 70% without an active follow-up result; inactive means below that.

The assay can be described thus: M. tuberculosis growth inhibition, HTS (AID 449762).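 Further: bacterial growth assessed after seven days of incubation.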 The conditions noted are these: M. tuberculosis H37Rv growth inhibition, 7H9 media; at 25 µM; hits give high values.
For orientation: inhibition means the change of the read-out against control, counted positive when it falls. For `COc1c(C)cc(C(=O)C2CCCN(C(=O)c3cc(C)n(C)n3)C2)cc1C` (stereo not drawn), the inhibition is 5.63%.

On to `CCOC(=O)c1c(NC(=O)CCN2CCOCC2)sc(C)c1-c1ccccc1`, for which the inhibition is 3.54%.

For the compound `CCOC(=O)c1c(NC(=O)/C=C\C(=O)O)sc(C)c1-c1ccccc1`, the inhibition is -6.71%.

As for `COc1cc(/C=N/c2oc(C)c(C)c2C#N)cc(Br)c1O`, the inhibition is 12%.

Take `COCCN(C(=O)COC(=O)CCC(=O)c1ccc(Cl)cc1)c1c(N)n(Cc2ccccc2)c(=O)[nH]c1=O`: the inhibition was -11.3%.

Take `Cc1csc(NC(=O)CSc2ccc(-c3ccccc3)nn2)n1`: the inhibition was 1.71%.

As to `Cc1cc(NC(=O)CSc2ccc(-c3ccccc3)nn2)no1`, the inhibition was -8.31%.

Regarding `COCCNC(=O)c1noc2c1CCc1cc(OC)ccc1-2`, the inhibition is 3.34%.

For the compound `O=C(Nc1ccc(C(F)(F)F)cc1)c1ccc(NC(=O)C2CCCO2)cc1` (stereo not drawn), the inhibition was -5.77%.

With `Cc1cccc2sc(NNC(=O)C3=COCCO3)nc12`, the inhibition is 2.71%.

Turning to `CCOC(=O)N1CCN(C(=O)c2cccc(S(=O)(=O)Nc3ccc(Br)cc3)c2)CC1`, the inhibition was 8.88%.

Turning to `CC(NCC(O)COc1ccc2ccccc2c1)c1ccccc1` (stereo not drawn), the inhibition was 9.15%.

On to `COC(=O)C(C)n1nc(C)n(-c2ccc(C)cc2)c1=O` (stereo not drawn), for which the inhibition was -0.27%.

Regarding `CCOC(=O)c1nn(-c2ccc(C)cc2)c(=O)cc1OCC(=O)Nc1ccc(OC)cc1`, the inhibition was 8.61%.

`Cc1cc(NC(=O)c2cncc(Br)c2)ccc1NC(=O)c1cc2ccccc2o1`: the inhibition was 6.1%.

In the case of `CCC(=O)Nc1ccc(NC(=O)c2ccc3ccccc3c2)cc1`, the inhibition was -4.7%.

`O=S1(=O)CCOC[C@H](c2ccccc2)N1Cc1ccccc1F`: the inhibition was 1.26%.

Turning to `CNC(C)C#Cc1ccc2c(=O)c3cc(C)c(C)cc3oc2c1` (stereo not drawn), the inhibition is 1.51%.

`CNC(C)C#Cc1ccc2c(=O)c3ccccc3oc2c1` (stereo not drawn): the inhibition was 30%.

As for `CC(C)(C)OC(=O)C[C@@H]1C/C=C\C[C@@H](CC(=O)N(CCO)Cc2ccccc2)C(=O)NC[C@@H](c2ccccc2)OC1=O`, the inhibition was 4.78%.

On to `CCCCN(C(=O)CC1CCCC1)c1c(N)n(CCCC)c(=O)[nH]c1=O`, for which the inhibition is -14.4%.

Turning to `O=C(NCC1CCCO1)C1c2ccccc2Oc2ccccc21` (stereo not drawn), the inhibition was -7.07%.

`Cc1ccc(N(CC(=O)N2CCc3ccccc3C2)S(C)(=O)=O)cc1`: the inhibition was -1.47%.

Take `COc1cc(Cl)nn(-c2ccccc2)c1=O`: the inhibition was -13.2%.

Take `COc1c(Cl)cnn(-c2ccccc2)c1=O`: the inhibition was 6.51%.

Consider `Cn1c(=O)cc(OCC(=O)NCCCN2CCN(c3cccc(Cl)c3)CC2)c2ccccc21`, for which the inhibition was 1.78%.

As to `C=CCNc1nc(C(=O)OCC(=O)c2ccc(F)cc2)cs1`, the inhibition is -9.37%.

As for `CCN(C(=O)Cc1c(C(=O)O)n(C)c2ccccc12)c1cc(OC)ccc1OC`, the inhibition is -7.09%.

As to `C/C=C(/C)C(=O)Nc1cccc(C2=NOC3(C2)C[C@H](C(N)=O)N(C(=O)c2ccccc2)C3)c1` (stereo partly drawn), the inhibition is -2.03%.

Regarding `C/C=C(\C)C(=O)Nc1cccc(C2=NOC3(C2)C[C@@H](C(N)=O)N(C(=O)c2cc([N+](=O)[O-])cc([N+](=O)[O-])c2C)C3)c1` (stereo partly drawn), the inhibition is -8.05%.

Consider `COc1ccc(N2CC(C(=O)N3CCN(Cc4ccc5c(c4)OCO5)CC3)CC2=O)cc1` (stereo not drawn), for which the inhibition was -6.83%.

On to `COc1ccc(/C=C2\CCCC3C2=NN(C(=O)CSc2ncn[nH]2)C3c2ccc(OC)cc2)cc1` (stereo not drawn), for which the inhibition was 8.82%.

On to `O=c1cc(CNc2cc(C(F)(F)F)cc(C(F)(F)F)c2)nc2sccn12`, for which the inhibition was 3.54%.

Consider `COC(=O)CN(c1ccc2c(c1)OCCO2)S(=O)(=O)c1ccccc1`, for which the inhibition was -5.06%.

For the compound `CC(=O)c1c(C)n(Cc2ccccc2)c2ccc(O)cc12`, the inhibition was -1.54%.

`COc1ccc2c(c1)c(C(C)=O)c(C)n2CCc1ccccc1`: the inhibition was -7.55%.

Turning to `Cn1cc(CNC(=O)c2cc(COc3ccc4c(c3)CCCC4)on2)cn1`, the inhibition is 7.16%.

Regarding `CN(C)c1oc(/C=C/c2ccccc2)nc1C#N`, the inhibition is 2.83%.

`Cc1ccc(C(=O)NC(C)C2CCCO2)o1` (stereo not drawn): the inhibition was -14.8%.

With `Cc1ccc(S(=O)(=O)N2CCCCC2C(=O)N2CCN(C)CC2)cc1` (stereo not drawn), the inhibition was -3.69%.

As to `CN(C)c1cccc(/C=C(\C#N)c2ccccc2)c1`, the inhibition is 11.4%.

In the case of `CC(C)(C=O)C1=CC(=O)c2ccccc2C1=O`, the inhibition was -5.62%.

As to `CC1=CC(=O)c2ccccc2C1=O`, the inhibition is -6.06% and 0.39%.

Take `COc1ccccc1-n1c(CNC(=O)c2ccco2)nnc1SCC(=O)Nc1cc(C)ccc1C`: the inhibition was -9.93%.

With `CCCCCCNc1nc(-c2ccc(OC)cc2)c(CCC(=O)O)s1`, the inhibition is 31%.

As to `COc1ccc(CNc2ncnc3c2[nH]c2ccccc23)cc1`, the inhibition was 59.2%.

Consider `Cc1ccc2[nH]c3c(NCc4ccccc4)ncnc3c2c1`, for which the inhibition was 67.8%.

For the compound `COc1ccc(CCNc2ncnc3c2[nH]c2cc(OC)c(OC)cc23)cc1OC`, the inhibition was -4.75%.

`Fc1ccc2[nH]c3c(NCCN4CCOCC4)ncnc3c2c1`: the inhibition was 1.25%.

For `C=CCn1c(SCC(=O)c2c(N)n(CCC)c(=O)n(C)c2=O)nc2sc(CC)cc2c1=O`, the inhibition is 0.69%.

For `CSc1ccc(/C=C/C(=O)OCC(=O)c2ccc[nH]2)cc1`, the inhibition was 5.61%.

In the case of `O=C(O)CC(C(=O)NCc1ccccc1)C1CCCO1` (stereo not drawn), the inhibition was -7.82%.

Turning to `COc1cc(NC(=O)c2cnc(N)o2)cc(C(=O)Nc2cccc(C(F)(F)F)c2)c1`, the inhibition is 2.04%.

In the case of `COc1cc(NC(=O)c2ccnnc2)cc(C(=O)Nc2cccc(C(F)(F)F)c2)c1`, the inhibition was 42.8%.

As for `Cc1ccc(C)c(N2CCN(S(=O)(=O)c3c(C)[nH]c(C)c3C(=O)N3CCCCC3)CC2)c1`, the inhibition is -4.36%.

`Cc1cc(C(=O)COc2ccccc2C(N)=O)c(C)n1CC1CCCO1` (stereo not drawn): the inhibition was -7.82%.

With `Cc1cc(C(=O)COc2ccccc2C(N)=O)c(C)n1C`, the inhibition was -2.03%.

As for `O=C(O)/C=C\C(=O)Nc1ccccc1N1CCN(c2ccccc2)CC1`, the inhibition is -0.24%.
